# Key:
# [1] = biological target: Protein kinase C gamma type (Homo sapiens) (UniProt P05129); conditions: at 1 µM;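 note: each value is an averaged percent inhibition of the enzyme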
# [2] = biological target: T1, Protein kinase C iota type (Homo sapiens) (UniProt P41743); conditions: at 0.1 µM
# T1 sequence (whole entry): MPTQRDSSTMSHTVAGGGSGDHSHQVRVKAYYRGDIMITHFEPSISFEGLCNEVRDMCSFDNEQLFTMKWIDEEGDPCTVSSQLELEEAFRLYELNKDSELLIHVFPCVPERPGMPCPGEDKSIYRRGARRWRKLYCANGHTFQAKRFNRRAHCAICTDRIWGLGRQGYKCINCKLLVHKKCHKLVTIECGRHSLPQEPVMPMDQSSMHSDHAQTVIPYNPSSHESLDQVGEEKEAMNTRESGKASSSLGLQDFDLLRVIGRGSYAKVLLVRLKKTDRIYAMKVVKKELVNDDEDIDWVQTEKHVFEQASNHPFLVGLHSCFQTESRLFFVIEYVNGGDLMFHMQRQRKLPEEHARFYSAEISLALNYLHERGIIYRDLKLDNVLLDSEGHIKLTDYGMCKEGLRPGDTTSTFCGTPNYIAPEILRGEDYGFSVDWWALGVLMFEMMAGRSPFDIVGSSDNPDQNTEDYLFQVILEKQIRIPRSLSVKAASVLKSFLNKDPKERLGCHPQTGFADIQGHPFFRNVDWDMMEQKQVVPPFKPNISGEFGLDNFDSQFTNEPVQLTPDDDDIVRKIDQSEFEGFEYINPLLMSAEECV
# [3] = biological target: T1, Protein kinase C iota type (Homo sapiens); conditions: at 1 µM
# [4] = biological target: Protein kinase C theta type (Homo sapiens) (UniProt Q04759); conditions: at 0.1 µM
# Protein kinase C theta type (Homo sapiens), sequence (Q04759 whole entry, looked up): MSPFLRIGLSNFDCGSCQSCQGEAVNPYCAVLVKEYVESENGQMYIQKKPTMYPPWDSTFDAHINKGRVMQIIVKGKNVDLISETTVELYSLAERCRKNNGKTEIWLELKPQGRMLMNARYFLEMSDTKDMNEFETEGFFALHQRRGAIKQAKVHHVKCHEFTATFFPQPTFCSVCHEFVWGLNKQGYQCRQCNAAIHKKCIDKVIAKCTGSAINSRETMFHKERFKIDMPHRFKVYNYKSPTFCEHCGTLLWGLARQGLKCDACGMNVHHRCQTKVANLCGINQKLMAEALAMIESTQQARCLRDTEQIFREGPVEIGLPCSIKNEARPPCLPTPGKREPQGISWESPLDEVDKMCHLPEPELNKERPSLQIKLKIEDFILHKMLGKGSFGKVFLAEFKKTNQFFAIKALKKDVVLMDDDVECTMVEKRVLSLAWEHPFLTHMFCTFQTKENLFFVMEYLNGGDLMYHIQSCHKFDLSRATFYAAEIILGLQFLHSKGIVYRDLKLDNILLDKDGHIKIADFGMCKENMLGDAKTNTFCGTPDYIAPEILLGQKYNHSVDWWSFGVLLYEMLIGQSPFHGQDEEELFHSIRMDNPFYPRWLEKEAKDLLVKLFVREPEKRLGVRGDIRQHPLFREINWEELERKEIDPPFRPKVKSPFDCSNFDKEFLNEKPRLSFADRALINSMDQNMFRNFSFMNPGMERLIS
# [5] = biological target: Protein kinase C theta type (Homo sapiens) (UniProt Q04759); conditions: at 1 µM
# [6] = biological target: Protein kinase C beta type (Homo sapiens) (UniProt P05771); conditions: at 0.1 µM
# Protein kinase C beta type (Homo sapiens), sequence (P05771 2-671 limits assumed): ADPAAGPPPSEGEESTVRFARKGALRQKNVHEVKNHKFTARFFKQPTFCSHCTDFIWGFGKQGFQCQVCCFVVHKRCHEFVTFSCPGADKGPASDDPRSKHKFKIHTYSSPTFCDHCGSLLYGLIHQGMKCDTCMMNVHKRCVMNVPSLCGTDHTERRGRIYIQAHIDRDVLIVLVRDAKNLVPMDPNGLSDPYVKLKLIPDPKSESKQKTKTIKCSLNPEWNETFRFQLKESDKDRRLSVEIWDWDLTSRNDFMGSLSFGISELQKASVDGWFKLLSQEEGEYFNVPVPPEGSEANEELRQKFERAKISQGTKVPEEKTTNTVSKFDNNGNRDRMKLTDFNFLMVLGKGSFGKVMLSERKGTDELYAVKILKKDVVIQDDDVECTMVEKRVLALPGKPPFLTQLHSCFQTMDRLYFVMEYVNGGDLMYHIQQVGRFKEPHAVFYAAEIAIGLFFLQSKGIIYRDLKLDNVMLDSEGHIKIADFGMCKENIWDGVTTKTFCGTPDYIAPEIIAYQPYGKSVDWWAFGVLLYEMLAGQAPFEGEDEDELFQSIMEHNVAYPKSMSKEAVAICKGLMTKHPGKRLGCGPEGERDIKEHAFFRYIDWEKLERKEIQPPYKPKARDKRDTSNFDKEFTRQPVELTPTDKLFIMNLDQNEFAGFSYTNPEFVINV
# [7] = biological target: Protein kinase C beta type (Homo sapiens) (UniProt P05771); conditions: at 1 µM
# [8] = biological target: T2, Serine/threonine-protein kinase D1 (Homo sapiens) (UniProt Q15139); conditions: at 0.1 µM
# T2 sequence (whole entry): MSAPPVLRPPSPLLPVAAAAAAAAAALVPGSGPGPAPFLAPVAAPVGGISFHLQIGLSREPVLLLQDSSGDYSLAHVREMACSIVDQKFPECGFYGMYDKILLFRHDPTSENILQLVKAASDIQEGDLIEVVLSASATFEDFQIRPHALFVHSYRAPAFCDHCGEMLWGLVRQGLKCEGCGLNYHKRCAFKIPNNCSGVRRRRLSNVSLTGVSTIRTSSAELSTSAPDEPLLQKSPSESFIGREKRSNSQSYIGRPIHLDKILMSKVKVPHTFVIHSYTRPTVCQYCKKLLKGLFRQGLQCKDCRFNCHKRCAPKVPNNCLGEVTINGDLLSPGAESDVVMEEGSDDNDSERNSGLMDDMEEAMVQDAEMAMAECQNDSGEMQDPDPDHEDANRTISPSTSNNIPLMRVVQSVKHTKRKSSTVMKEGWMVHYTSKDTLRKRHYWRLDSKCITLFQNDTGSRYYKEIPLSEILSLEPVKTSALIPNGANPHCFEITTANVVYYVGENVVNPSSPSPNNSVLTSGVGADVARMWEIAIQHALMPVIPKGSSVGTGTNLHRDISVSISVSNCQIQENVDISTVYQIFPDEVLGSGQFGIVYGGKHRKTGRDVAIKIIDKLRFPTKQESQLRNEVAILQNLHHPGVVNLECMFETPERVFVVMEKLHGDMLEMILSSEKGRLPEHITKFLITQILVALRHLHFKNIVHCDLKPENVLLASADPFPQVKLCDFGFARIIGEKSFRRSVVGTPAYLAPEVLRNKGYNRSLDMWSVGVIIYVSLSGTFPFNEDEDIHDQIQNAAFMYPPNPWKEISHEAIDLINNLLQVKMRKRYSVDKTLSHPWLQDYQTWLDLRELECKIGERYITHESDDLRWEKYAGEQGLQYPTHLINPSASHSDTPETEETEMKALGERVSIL
# [9] = biological target: T2, Serine/threonine-protein kinase D1 (Homo sapiens); conditions: at 1 µM
# [10] = biological target: T3, Serine/threonine-protein kinase D2 (Homo sapiens) (UniProt Q9BZL6); conditions: at 0.1 µM
# T3 sequence (whole entry): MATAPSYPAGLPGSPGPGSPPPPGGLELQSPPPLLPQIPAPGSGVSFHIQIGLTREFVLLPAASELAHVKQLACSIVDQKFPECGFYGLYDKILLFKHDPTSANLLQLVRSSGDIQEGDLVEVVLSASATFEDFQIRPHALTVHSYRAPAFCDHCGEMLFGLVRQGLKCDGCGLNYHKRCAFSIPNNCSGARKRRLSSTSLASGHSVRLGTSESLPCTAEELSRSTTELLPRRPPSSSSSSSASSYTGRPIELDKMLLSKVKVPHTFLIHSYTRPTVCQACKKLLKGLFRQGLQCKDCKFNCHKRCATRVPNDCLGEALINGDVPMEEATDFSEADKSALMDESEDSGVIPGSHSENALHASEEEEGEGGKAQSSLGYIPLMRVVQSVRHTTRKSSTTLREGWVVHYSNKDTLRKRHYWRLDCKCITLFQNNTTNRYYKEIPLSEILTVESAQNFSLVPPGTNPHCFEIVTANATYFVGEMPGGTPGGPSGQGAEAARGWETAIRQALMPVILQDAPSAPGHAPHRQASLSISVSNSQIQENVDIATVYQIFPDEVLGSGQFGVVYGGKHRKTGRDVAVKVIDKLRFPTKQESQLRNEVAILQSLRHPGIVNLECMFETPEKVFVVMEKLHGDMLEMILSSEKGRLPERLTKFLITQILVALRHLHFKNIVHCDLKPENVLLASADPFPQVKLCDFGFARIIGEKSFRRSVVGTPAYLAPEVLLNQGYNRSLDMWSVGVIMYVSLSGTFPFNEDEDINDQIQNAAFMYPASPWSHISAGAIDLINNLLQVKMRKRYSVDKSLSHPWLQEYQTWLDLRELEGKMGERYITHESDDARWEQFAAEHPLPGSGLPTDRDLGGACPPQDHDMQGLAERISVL
# [11] = biological target: T3, Serine/threonine-protein kinase D2 (Homo sapiens); conditions: at 1 µM
# [12] = biological target: T4, Serine/threonine-protein kinase D3 (Homo sapiens) (UniProt O94806); conditions: at 0.1 µM
# T4 sequence (whole entry): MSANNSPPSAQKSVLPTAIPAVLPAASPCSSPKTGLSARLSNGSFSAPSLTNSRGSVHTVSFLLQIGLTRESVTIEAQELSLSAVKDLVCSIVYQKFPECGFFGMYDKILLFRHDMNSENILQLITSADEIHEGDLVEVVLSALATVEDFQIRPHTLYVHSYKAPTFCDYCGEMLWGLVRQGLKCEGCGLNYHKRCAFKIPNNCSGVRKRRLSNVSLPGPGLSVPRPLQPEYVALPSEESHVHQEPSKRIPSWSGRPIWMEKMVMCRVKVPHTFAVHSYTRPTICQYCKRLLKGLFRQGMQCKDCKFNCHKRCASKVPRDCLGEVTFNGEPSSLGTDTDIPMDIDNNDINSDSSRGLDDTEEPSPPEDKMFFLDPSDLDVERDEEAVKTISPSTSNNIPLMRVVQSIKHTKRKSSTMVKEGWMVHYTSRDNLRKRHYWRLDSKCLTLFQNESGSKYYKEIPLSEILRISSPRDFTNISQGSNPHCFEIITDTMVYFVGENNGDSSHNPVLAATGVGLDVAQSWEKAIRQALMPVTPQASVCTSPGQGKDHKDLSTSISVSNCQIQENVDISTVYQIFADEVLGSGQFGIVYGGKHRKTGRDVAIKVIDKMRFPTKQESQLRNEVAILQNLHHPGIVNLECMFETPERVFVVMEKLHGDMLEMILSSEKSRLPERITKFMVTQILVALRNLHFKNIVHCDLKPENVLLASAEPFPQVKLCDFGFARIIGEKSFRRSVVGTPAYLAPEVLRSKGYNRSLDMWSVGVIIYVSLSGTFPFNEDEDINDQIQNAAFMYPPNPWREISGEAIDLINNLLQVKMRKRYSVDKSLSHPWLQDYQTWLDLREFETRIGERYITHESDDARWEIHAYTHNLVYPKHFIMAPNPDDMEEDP
# [13] = biological target: T4, Serine/threonine-protein kinase D3 (Homo sapiens); conditions: at 1 µM
# [14] = biological target: T5, cGMP-dependent protein kinase 1 (Homo sapiens) (UniProt Q13976); conditions: at 0.1 µM
# T5 sequence (whole entry): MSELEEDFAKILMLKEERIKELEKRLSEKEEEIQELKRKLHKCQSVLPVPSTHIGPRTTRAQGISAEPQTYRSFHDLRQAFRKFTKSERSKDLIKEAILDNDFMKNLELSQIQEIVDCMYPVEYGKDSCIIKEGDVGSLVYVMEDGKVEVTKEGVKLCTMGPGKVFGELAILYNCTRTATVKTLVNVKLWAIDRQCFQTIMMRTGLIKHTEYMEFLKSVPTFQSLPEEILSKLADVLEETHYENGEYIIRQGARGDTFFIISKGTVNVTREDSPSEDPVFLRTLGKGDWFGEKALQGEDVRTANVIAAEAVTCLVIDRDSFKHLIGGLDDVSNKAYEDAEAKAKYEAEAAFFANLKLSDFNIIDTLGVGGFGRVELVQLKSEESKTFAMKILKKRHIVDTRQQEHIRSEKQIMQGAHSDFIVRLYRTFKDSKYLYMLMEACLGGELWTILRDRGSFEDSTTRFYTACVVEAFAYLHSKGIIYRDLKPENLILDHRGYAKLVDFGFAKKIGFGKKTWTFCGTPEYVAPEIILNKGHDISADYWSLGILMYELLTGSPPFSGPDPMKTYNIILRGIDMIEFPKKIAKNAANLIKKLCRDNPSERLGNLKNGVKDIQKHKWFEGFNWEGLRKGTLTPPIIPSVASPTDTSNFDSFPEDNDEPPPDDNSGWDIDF
# [15] = biological target: T5, cGMP-dependent protein kinase 1 (Homo sapiens); conditions: at 1 µM
# [16] = biological target: T6, cGMP-dependent protein kinase 2 (Homo sapiens) (UniProt Q13237); conditions: at 0.1 µM
# T6 sequence (whole entry): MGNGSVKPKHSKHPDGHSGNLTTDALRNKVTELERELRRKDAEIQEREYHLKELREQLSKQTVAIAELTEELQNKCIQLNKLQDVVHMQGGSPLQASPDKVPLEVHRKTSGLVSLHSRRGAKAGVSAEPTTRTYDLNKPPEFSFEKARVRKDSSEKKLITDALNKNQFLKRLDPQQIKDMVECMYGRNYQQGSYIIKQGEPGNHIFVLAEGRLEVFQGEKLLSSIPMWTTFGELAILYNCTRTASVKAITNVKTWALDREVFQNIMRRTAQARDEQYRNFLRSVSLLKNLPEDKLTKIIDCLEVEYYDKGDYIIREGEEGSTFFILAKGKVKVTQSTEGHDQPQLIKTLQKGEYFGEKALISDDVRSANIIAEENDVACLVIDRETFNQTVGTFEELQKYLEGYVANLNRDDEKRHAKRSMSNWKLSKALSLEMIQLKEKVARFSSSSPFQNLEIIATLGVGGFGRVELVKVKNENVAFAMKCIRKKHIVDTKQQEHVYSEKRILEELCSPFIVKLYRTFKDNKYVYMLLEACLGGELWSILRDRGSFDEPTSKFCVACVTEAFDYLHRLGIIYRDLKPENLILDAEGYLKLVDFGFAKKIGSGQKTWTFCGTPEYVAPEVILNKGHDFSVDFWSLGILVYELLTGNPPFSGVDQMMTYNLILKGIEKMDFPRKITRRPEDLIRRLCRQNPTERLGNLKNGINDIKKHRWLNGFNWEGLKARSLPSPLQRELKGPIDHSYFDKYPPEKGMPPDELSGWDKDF
# [17] = biological target: T6, cGMP-dependent protein kinase 2 (Homo sapiens); conditions: at 1 µM
# [18] = biological target: T7, cAMP-dependent protein kinase catalytic subunit PRKX (Homo sapiens) (UniProt P51817); conditions: at 0.1 µM
# T7 sequence (whole entry): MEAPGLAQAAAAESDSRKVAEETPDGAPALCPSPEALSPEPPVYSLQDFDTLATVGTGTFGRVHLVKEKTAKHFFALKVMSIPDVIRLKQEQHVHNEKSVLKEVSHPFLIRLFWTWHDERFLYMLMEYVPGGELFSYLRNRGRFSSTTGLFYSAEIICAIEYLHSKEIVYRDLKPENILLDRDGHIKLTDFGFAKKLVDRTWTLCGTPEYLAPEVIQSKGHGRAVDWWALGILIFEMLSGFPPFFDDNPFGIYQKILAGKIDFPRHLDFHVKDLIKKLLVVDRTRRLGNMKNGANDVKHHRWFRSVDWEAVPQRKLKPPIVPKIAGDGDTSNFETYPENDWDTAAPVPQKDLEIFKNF
# [19] = biological target: T7, cAMP-dependent protein kinase catalytic subunit PRKX (Homo sapiens); conditions: at 1 µM
# [20] = biological target: Rho-associated protein kinase 1 (Homo sapiens) (UniProt Q13464); conditions: at 0.1 µM;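 note: values are mean percent inhibition of ROCK1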
# Rho-associated protein kinase 1 (Homo sapiens), sequence (Q13464 2-1354 limits assumed): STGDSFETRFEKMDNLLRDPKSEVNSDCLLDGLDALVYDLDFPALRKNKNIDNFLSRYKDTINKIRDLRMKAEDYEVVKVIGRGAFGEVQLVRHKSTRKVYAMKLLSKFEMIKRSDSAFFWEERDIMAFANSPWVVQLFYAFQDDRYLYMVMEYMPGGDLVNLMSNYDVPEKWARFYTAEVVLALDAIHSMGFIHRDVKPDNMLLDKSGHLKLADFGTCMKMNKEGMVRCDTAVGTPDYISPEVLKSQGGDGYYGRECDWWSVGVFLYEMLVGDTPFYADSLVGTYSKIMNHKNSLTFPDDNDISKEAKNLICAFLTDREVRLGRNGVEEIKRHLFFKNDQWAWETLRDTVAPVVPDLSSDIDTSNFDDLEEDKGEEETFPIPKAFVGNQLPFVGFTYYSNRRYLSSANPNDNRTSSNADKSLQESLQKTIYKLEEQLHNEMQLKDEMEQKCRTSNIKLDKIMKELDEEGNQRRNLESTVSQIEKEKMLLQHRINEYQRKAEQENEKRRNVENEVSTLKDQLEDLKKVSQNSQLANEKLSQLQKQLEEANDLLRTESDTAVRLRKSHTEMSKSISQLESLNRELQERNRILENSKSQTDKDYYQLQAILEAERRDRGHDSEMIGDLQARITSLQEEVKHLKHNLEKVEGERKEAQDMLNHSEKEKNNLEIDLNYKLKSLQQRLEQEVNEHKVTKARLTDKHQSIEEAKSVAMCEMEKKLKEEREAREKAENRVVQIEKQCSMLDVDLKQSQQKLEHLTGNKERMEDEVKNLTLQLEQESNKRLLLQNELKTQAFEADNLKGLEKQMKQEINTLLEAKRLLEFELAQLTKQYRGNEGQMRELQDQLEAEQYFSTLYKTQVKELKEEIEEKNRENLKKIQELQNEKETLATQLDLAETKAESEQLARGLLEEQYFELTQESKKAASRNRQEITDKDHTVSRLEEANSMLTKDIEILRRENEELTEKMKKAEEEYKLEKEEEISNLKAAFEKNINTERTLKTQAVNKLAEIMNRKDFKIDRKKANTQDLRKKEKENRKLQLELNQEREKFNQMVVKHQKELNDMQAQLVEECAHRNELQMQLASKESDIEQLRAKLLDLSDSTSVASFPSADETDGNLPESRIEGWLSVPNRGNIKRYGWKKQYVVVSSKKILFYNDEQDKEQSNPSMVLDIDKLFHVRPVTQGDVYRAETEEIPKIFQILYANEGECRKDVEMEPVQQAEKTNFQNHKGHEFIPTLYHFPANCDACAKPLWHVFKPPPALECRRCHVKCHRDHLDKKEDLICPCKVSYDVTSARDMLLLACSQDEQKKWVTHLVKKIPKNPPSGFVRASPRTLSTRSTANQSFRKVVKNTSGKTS
smiles,measurement,setting,value
CN(c1ccc(NC(=O)Nc2ccc(OC(F)(F)F)cc2)cc1)c1ccnc(Nc2cccc(S(N)(=O)=O)c2)n1,inhibition,[1],2.99%
same,inhibition,[2],0.52%
same,inhibition,[3],-0.73%
same,inhibition,[4],0.61%
same,inhibition,[5],0.96%
same,inhibition,[6],-0.08%
same,inhibition,[7],0.69%
same,inhibition,[8],2.95%
same,inhibition,[9],4.48%
same,inhibition,[10],3.68%
same,inhibition,[11],3.78%
same,inhibition,[12],3.1%
same,inhibition,[13],3.42%
same,inhibition,[14],-0.15%
same,inhibition,[15],0.56%
same,inhibition,[16],0.76%
same,inhibition,[17],-0.82%
same,inhibition,[18],0.6%
same,inhibition,[19],0%
same,inhibition,[20],-0.35%
CC(C)c1ccc(Nc2nccc(-c3cnn4ncccc34)n2)cc1,inhibition,[1],5.49%
same,inhibition,[2],0.41%
same,inhibition,[3],-0.49%
same,inhibition,[4],0.56%
same,inhibition,[5],2.84%
same,inhibition,[6],0.59%
same,inhibition,[7],1.47%
same,inhibition,[8],2.12%
same,inhibition,[9],15.9%
same,inhibition,[10],1.32%
same,inhibition,[11],15.6%
same,inhibition,[12],2.22%
same,inhibition,[13],15.6%
same,inhibition,[14],0.59%
same,inhibition,[15],4.3%
same,inhibition,[16],1.01%
same,inhibition,[17],3.05%
same,inhibition,[18],0.91%
same,inhibition,[19],1.43%
same,inhibition,[20],0.36%
COc1cc2ncnc(Nc3ccc4c(cnn4Cc4ccccc4)c3)c2cc1OC,inhibition,[1],2.04%
same,inhibition,[2],0.72%
same,inhibition,[3],0.48%
same,inhibition,[4],0.78%
same,inhibition,[5],0.99%
same,inhibition,[6],0.94%
same,inhibition,[7],0.88%
same,inhibition,[8],2.89%
same,inhibition,[9],5.2%
same,inhibition,[10],2.96%
same,inhibition,[11],3%
same,inhibition,[12],2.69%
same,inhibition,[13],4.17%
same,inhibition,[14],1.58%
same,inhibition,[15],1.78%
same,inhibition,[16],1.02%
same,inhibition,[17],0.7%
same,inhibition,[18],1.5%
same,inhibition,[19],1.55%
same,inhibition,[20],2.33%

# Reference: ChEMBL document CHEMBL1961873, “Compounds: GSK PKIS; Assays: Nanosyn kinase panel” (2012)
